In the supplement of paper PMC10720658:
± gives the standard deviation of the averaged measurements.

tested on: AEK1 (Tb927.3.2440); assay: percent reduction in TR-FRET probe signal relative to DMSO control; higher = stronger displacement of ATP-site probe (binding); conditions: 1 µM; incubation time 1 h

Structure (SMILES) | percent reduction in TR-FRET probe signal [%]
C=CC(=O)Nc1cccc(Oc2nc(Nc3ccc(N4CCN(C)CC4)cc3OC)ncc2Cl)c1 | 3 ± 23
COCCOc1ccc2c(c1)ncn2-c1ccc2cccc(N3CCC(N)CC3)c2n1 | 24.4 ± 7.1
Nc1ncnc2c1c(-c1cnc3[nH]ccc3c1)nn2C1CCCC1 | 21.6 ± 20
CN([C@@H](Cc1ccc(OS(=O)(=O)c2cccc3cnccc23)cc1)C(=O)N1CCN(c2ccccc2)CC1)S(=O)(=O)c1cccc2cnccc12 | 0.31 ± 8.8
Cc1cc(Nc2nc(N[C@@H](C)c3ccc(F)cc3)c(C#N)cc2F)n[nH]1 | 56.3 ± 7.3
C[C@H](Nc1ncnc2nc[nH]c12)c1cc2cccc(Cl)c2c(=O)n1-c1ccccc1 | -9.85 ± 5.9
CNC(=O)c1ccccc1Nc1nc(Nc2ccc(N3CCOCC3)cc2OC)ncc1Cl | 25.1 ± 15
CN1CCN(c2ccc(Nc3cc(-c4cccc(-n5ccc6cc(C7CC7)cc(F)c6c5=O)c4CO)cn(C)c3=O)nc2)CC1 | 6.04 ± 9
NC1(Cc2ccc(Cl)cc2)CCN(c2ncnc3[nH]ccc23)CC1 | 2.05 ± 3.4
O=C(NCCCNc1nc(Nc2cccc(NC(=O)N3CCCC3)c2)ncc1I)c1cccs1 | -0.457 ± 1.2
CC(C)n1nc(-c2cc3cc(O)ccc3[nH]2)c2c(N)ncnc21 | 5.23 ± 4.5
CS(=O)c1ccc(-c2nc(-c3ccc(F)cc3)c(-c3ccncc3)[nH]2)cc1 (stereo not drawn) | -6.83 ± 8.7
CC1=C(C(=O)Nc2cc3cn[nH]c3cc2F)C(c2ccc(C(F)(F)F)cc2)CC(=O)N1 (stereo not drawn) | -2.47 ± 11
CC(O)C(=O)O.CC(O)C(=O)O.CN1CCN(c2ccc3nc(-c4c(N)c5c(F)cccc5[nH]c4=O)[nH]c3c2)CC1 [Dovitinib (TKI-258) Dilactic Acid] | 10.5 ± 12
CN1CCN(Cc2ccc(-c3cnc4[nH]cc(-c5ccc6[nH]ccc6c5)c4c3)cc2)CC1 | 11.2 ± 7.5
CCCCCCCCCCCCCCCc1cccc(O)c1C(=O)O [Anacardic Acid] | 19.2 ± 19
Oc1cc(O)cc(/C=C/c2ccc(O)c(O)c2)c1 [Piceatannol] | 44.1 ± 8
COc1cc(Nc2c(C#N)cnc3cc(OCCCN4CCN(C)CC4)c(OC)cc23)c(Cl)cc1Cl [Bosutinib (SKI-606)] | 0.893 ± 13
CCN(CC)CCCC(C)Nc1ccnc2cc(Cl)ccc12.O=P(O)(O)O.O=P(O)(O)O (stereo not drawn) [Chloroquine Phosphate] | -15.1 ± 5.7

Structure (SMILES) | percent reduction in TR-FRET probe signal [%]
C=CC(=O)Nc1cccc(Oc2nc(Nc3ccc(N4CCN(C)CC4)cc3)ncc2Cl)c1 | 1.06 ± 9.5
C=CC(=O)Nc1ccc2ncnc(Nc3ccc(OCc4cccc(F)c4)c(Cl)c3)c2c1.Cc1ccc(S(=O)(=O)O)cc1 | 4.49 ± 7.8
Cn1sc(=O)n(Cc2ccccc2)c1=O | -18.6 ± 15
CCCCOc1c(C(=O)c2c(F)cc(C)cc2F)cnc2[nH]ncc12 | 0.53 ± 8
COc1ncc(-c2ccc3nccc(-c4ccnnc4)c3c2)cc1NS(=O)(=O)c1ccc(F)cc1F | 3.02 ± 16
Cc1nc(Nc2n[nH]c3c2CN(C(=O)N[C@H](CN(C)C)c2ccccc2)C3(C)C)c2sccc2n1 | 61.8 ± 9.6
O=C(NCc1cccc(O)c1)Nc1nc(-c2ccncc2)cs1 | -10 ± 8.6
Cc1cc(C)c(/C=C2\C(=O)Nc3ccccc32)[nH]1 [Semaxanib (SU5416)] | 2.37 ± 8.9
Cc1ccc(F)c(NC(=O)Nc2ccc(-c3cccc4[nH]nc(N)c34)cc2)c1 [Linifanib (ABT-869)] | 1.08 ± 12
Cc1cn(-c2cc(NC(=O)c3ccc(C)c(Nc4nccc(-c5cccnc5)n4)c3)cc(C(F)(F)F)c2)cn1 [Nilotinib (AMN-107)] | 17.5 ± 28
CO[C@H]1C[C@@H]2CC[C@@H](C)[C@@](O)(O2)C(=O)C(=O)N2CCCC[C@H]2C(=O)O[C@H]([C@@H](C)C[C@@H]2CC[C@@H](OCCO)[C@H](OC)C2)CC(=O)[C@H](C)/C=C(\C)[C@@H](O)[C@@H](OC)C(=O)[C@H](C)C[C@H](C)/C=C/C=C/C=C/1C [Everolimus (RAD001)] | -14.9 ± 8.4
COc1ccc(S(=O)(=O)N(C(C)=O)c2ccccc2/C=C/c2cc[n+]([O-])cc2)cc1 | -0.117 ± 12
O=c1cc(-c2ccccc2)oc2c(O)c(O)ccc12 [7,8-Dihydroxyflavone] | -6.52 ± 5.7
C[C@H](Nc1ncnc2[nH]cnc12)c1cc2ccc(F)cc2nc1-c1ccccn1 | -3.52 ± 7.7
CN1CC[C@H](c2c(O)cc(O)c3c(=O)cc(-c4ccccc4Cl)oc23)[C@H](O)C1.Cl [Flavopiridol HCl] | -6.15 ± 9.4
N#Cc1c(Oc2ccc(F)c(NC(=O)Cc3cccc(C(F)(F)F)c3)c2)ccc2nc(NC(=O)C3CC3)sc12 | 1.05 ± 9.1
NC(=O)c1ccc(-c2nc(-c3ccc4c(c3)OCCO4)c(-c3ccccn3)[nH]2)cc1 | -1.5 ± 7.3
CC(C)(CCCCCC(O)CCCCCC(C)(C)C(=O)O)C(=O)O | 0.88 ± 3.4
Cc1nc2c(-c3cnc(N)nc3)nc(N3CCOCC3)nc2n1C(C)C | -5.76 ± 8.3
